“And” between values parts separate entries of the source, which are not always exact repeats. Equal entries are not always repeated. Out of some 5,500 compounds screened, about 2,000 (36%) were called active. Another 18% or so got no clear call; they are omitted. Some of the results follow. Values without a mark were called inactive. Cut-off read from the data, not from the text of the source: active = normalized growth mostly below about 0.91 (no sharp cut-off); inconclusive = no clear call, values can overlap the other calls; inactive = mostly above about 0.92.
Test: chemical genetic growth profiling, strain panel (AID 1159580);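 note: tested at 20 µM; growth read once vehicle control cultures reached saturation at 30 °C; 1 = growth at the plate median or of vehicle wells; lower values mean less growth of the strain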
Settings: S. cerevisiae deletion strains, growth OD

SMILES: C#C[C@]1(O)CCC2C3CCC4=CC(=O)CC[C@@H]4C3CC[C@@]21CC (some centres undefined)
- normalized growth (locus YAL021C, strain ccr4, hits give low values): 0.986
- normalized growth (locus YAL026C, strain drs2, hits give low values): 0.972
- normalized growth (locus YAL030W, strain snc1, hits give low values): 1
- normalized growth (locus YBL061C, strain skt5, hits give low values): 0.987
- normalized growth (locus YBR009C, strain hhf1, hits give low values): 0.985
- normalized growth (locus YBR021W, strain FUR4, hits give low values): 1
- normalized growth (locus YBR023C, strain chs3, hits give low values): 0.983
- normalized growth (locus YBR171W, strain sec66, hits give low values): 0.992
- normalized growth (locus YBR229C, strain ROT2, hits give low values): 0.984
- normalized growth (locus YBR231C, strain swc5, hits give low values): 1.01
- normalized growth (locus YBR279W, strain paf1, hits give low values): 0.998
- normalized growth (locus YCL011C, strain gbp2, hits give low values): 1
- normalized growth (locus YCL016C, strain dcc1, hits give low values): 0.988
- normalized growth (locus YCL029C, strain bik1, hits give low values): 0.981
- normalized growth (locus YCL061C, strain MRC1, hits give low values): 0.991
- normalized growth (locus YCL069W, strain vba3, hits give low values): 0.995
- normalized growth (locus YCR088W, strain abp1, hits give low values): 0.999
- normalized growth (locus YDL005C, strain med2, hits give low values): 0.987
- normalized growth (locus YDL035C, strain GPR1, hits give low values): 0.979
- normalized growth (locus YDL040C, strain nat1, hits give low values): 0.99
- normalized growth (locus YDL074C, strain BRE1, hits give low values): 1.04
- normalized growth (locus YDL101C, strain DUN1, hits give low values): 0.987
- normalized growth (locus YDL134C, strain PPH21, hits give low values): 0.974
- normalized growth (locus YDL185W, strain tfp1, hits give low values): 0.982
- normalized growth (locus YDL192W, strain arf1, hits give low values): 0.986
- normalized growth (locus YDR001C, strain nth1, hits give low values): 1
- normalized growth (locus YDR069C, strain doa4, hits give low values): 0.979
- normalized growth (locus YDR101C, strain arx1, hits give low values): 0.988
- normalized growth (locus YDR137W, strain rgp1, hits give low values): 0.82 (active)
- normalized growth (locus YDR150W, strain NUM1, hits give low values): 1.01
- normalized growth (locus YDR159W, strain sac3, hits give low values): 0.978
- normalized growth (locus YDR162C, strain NBP2, hits give low values): 0.997
- normalized growth (locus YDR195W, strain ref2): 1.05
- normalized growth (locus YDR297W, strain sur2, hits give low values): 0.993
- normalized growth (locus YDR318W, strain mcm21, hits give low values): 0.976
- normalized growth (locus YDR334W, strain swr1, hits give low values): 1.01
- normalized growth (locus YDR335W, strain msn5, hits give low values): 1
- normalized growth (locus YDR388W, hits give low values): 0.992
- normalized growth (locus YDR392W, strain spt3, hits give low values): 0.828
- normalized growth (locus YDR502C, strain sam2, hits give low values): 0.984
- normalized growth (locus YEL003W, strain gim4, hits give low values): 0.967
- normalized growth (locus YEL037C, strain rad23, hits give low values): 0.983
- normalized growth (locus YEL061C, strain CIN8 (second series), hits give low values): 1
- normalized growth (locus YEL061C, strain CIN8, hits give low values): 1.01
- normalized growth (locus YER015W, strain faa2, hits give low values): 1.01
- normalized growth (locus YER016W, strain bim1, hits give low values): 0.993
- normalized growth (locus YER110C, hits give low values): 0.999
- normalized growth (locus YER111C, strain swi4, hits give low values): 0.997
- normalized growth (locus YER155C, strain BEM2 (second series), hits give low values): 0.997
- normalized growth (locus YER155C, strain BEM2, hits give low values): 0.99
- normalized growth (locus YER167W, strain BCK2, hits give low values): 0.991
- normalized growth (locus YFR010W, strain ubp6, hits give low values): 0.991
- normalized growth (locus YGL078C, strain dbp3, hits give low values): 0.989
- normalized growth (locus YGL086W, strain mad1, hits give low values): 1
- normalized growth (locus YGL167C, strain pmr1, hits give low values): 0.995
- normalized growth (locus YGL173C, strain kem1, hits give low values): 0.979
- normalized growth (locus YGL227W, strain vid30, hits give low values): 1.01
- normalized growth (locus YGL240W, strain doc1, hits give low values): 0.991
- normalized growth (locus YGL248W, strain PDE1, hits give low values): 0.993
- normalized growth (locus YGL253W, strain hxk2, hits give low values): 0.995
- normalized growth (locus YGR135W, strain pre9, hits give low values): 0.975
- normalized growth (locus YGR229C, strain SMI1, hits give low values): 1.01
- normalized growth (locus YGR252W, strain gcn5, hits give low values): 1.06
- normalized growth (locus YHR013C, strain ard1, hits give low values): 1.01
- normalized growth (locus YHR027C, strain rpn1, hits give low values): 1.01
- normalized growth (locus YHR030C, strain SLT2, hits give low values): 0.995 and 0.955
- normalized growth (locus YHR079C, strain IRE1 (second series), hits give low values): 0.979
- normalized growth (locus YHR079C, strain IRE1, hits give low values): 0.955
- normalized growth (locus YHR094C, strain hxt1, hits give low values): 1
- normalized growth (locus YHR129C, strain ARP1, hits give low values): 0.996
- normalized growth (locus YHR142W, strain chs7, hits give low values): 0.997
- normalized growth (locus YHR200W, strain rpn10, hits give low values): 0.984
- normalized growth (locus YIL066C, strain RNR3, hits give low values): 0.995
- normalized growth (locus YIL073C, strain SPO22, hits give low values): 0.944
- normalized growth (locus YIL125W, strain kgd1, hits give low values): 0.998
- normalized growth (locus YIR030C, strain dcg1, hits give low values): 0.982
- normalized growth (locus YJL092W, strain hpr5, hits give low values): 0.998
- normalized growth (locus YJL095W, strain BCK1 (second series), hits give low values): 1.01
- normalized growth (locus YJL095W, strain BCK1, hits give low values): 0.988 and 0.951
- normalized growth (locus YJL115W, strain asf1, hits give low values): 1
- normalized growth (locus YJL129C, strain trk1, hits give low values): 0.986
- normalized growth (locus YJL134W, strain LCB3, hits give low values): 0.995
- normalized growth (locus YJL154C, strain vps35, hits give low values): 0.993
- normalized growth (locus YJL164C, strain tpk1, hits give low values): 0.988
- normalized growth (locus YJL166W, strain qcr8, hits give low values): 0.991
- normalized growth (locus YJL168C, strain set2, hits give low values): 0.99
- normalized growth (locus YJL187C, strain SWE1 (second series), hits give low values): 0.988
- normalized growth (locus YJL187C, strain SWE1, hits give low values): 0.997
- normalized growth (locus YJR043C, strain POL32, hits give low values): 1.01

Source: PubChem BioAssay AID1159580 (chemical genetic matrix, 2015)
